Assays:
Assay in all cases: log2 ratio of Biotin-Ahx-Ub-VS probe labelling (fragment/DMSO); higher = less target engagement (more negative = stronger competition), active = hit call of the paper (q ≤ 0.05, log2 ratio ≤ -1)
Details in all cases: compound concentration: 200 uM; treatment time: 3 h
USP19 = target: T1, USP19 (UniProt O94966)
T1 sequence (whole entry): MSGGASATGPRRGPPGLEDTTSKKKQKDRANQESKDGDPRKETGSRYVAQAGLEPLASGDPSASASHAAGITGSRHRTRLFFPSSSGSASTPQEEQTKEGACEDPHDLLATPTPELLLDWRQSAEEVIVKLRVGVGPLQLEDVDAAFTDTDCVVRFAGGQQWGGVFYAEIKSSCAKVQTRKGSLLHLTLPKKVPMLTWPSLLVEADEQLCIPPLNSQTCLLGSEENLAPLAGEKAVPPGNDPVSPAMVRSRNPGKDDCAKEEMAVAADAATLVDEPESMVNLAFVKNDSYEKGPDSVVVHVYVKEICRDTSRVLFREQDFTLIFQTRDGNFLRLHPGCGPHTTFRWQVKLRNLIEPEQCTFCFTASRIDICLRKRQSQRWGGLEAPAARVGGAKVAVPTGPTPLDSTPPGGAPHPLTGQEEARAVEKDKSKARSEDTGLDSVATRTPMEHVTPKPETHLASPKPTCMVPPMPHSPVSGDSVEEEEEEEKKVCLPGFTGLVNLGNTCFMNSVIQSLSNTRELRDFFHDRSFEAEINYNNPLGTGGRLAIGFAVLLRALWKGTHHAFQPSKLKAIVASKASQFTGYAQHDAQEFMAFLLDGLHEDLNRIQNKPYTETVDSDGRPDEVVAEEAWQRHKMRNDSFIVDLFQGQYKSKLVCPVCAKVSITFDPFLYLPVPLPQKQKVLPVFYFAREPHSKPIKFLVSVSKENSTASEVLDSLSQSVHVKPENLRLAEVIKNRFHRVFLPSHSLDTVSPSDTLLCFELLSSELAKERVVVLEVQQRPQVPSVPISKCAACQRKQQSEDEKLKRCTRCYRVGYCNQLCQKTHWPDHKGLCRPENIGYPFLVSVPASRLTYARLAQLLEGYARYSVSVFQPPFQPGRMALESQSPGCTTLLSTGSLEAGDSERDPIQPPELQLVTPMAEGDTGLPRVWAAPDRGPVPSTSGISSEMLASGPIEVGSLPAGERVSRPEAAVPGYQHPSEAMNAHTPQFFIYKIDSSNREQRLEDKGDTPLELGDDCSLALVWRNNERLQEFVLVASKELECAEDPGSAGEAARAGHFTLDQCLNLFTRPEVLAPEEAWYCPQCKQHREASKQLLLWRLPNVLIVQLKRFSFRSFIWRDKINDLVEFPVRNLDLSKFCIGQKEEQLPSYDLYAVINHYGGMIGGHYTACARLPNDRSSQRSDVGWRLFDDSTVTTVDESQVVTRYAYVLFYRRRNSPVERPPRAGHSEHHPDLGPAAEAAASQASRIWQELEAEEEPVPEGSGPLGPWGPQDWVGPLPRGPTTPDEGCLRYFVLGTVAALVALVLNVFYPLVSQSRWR
Outline: (§1)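 Labelling with Biotin-Ahx-Ub-VS (0.5 µM final, 1 h) followed a 3 h triplicate treatment of HEK293T lysate (495 µg per sample, Tris/CHAPS/IGEPAL buffer with protease inhibitors) with fragment at 200 µM or vehicle. Labelled DUBs were NeutrAvidin-enriched, digested with LysC and trypsin, and run by diaPASEF LC-MS/MS. The values, average log2 fragment/vehicle ratios by unpaired t-test, come from global-median-normalised Spectronaut label-free quantities. Proteins with ≥2 unique peptides were used.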

USP22 = target: T2, USP22 (UniProt Q9UPT9)
T2 sequence (whole entry): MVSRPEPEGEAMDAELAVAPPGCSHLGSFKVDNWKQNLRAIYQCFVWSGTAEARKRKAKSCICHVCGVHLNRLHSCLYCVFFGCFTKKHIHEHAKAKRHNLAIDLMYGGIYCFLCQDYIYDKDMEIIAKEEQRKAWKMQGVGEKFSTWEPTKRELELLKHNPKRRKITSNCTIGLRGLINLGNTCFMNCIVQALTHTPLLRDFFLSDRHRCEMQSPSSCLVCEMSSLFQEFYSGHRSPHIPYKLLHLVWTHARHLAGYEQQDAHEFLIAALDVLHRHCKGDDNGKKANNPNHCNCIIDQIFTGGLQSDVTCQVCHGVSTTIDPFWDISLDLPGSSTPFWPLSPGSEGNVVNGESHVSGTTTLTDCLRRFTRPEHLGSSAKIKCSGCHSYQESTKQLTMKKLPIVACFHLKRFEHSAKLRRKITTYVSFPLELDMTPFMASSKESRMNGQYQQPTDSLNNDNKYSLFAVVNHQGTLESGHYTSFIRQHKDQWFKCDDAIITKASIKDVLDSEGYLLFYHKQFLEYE
Outline: as §1

USP24 = USP24 (UniProt Q9UPU5)
Sequence of USP24 (Q9UPU5 whole entry): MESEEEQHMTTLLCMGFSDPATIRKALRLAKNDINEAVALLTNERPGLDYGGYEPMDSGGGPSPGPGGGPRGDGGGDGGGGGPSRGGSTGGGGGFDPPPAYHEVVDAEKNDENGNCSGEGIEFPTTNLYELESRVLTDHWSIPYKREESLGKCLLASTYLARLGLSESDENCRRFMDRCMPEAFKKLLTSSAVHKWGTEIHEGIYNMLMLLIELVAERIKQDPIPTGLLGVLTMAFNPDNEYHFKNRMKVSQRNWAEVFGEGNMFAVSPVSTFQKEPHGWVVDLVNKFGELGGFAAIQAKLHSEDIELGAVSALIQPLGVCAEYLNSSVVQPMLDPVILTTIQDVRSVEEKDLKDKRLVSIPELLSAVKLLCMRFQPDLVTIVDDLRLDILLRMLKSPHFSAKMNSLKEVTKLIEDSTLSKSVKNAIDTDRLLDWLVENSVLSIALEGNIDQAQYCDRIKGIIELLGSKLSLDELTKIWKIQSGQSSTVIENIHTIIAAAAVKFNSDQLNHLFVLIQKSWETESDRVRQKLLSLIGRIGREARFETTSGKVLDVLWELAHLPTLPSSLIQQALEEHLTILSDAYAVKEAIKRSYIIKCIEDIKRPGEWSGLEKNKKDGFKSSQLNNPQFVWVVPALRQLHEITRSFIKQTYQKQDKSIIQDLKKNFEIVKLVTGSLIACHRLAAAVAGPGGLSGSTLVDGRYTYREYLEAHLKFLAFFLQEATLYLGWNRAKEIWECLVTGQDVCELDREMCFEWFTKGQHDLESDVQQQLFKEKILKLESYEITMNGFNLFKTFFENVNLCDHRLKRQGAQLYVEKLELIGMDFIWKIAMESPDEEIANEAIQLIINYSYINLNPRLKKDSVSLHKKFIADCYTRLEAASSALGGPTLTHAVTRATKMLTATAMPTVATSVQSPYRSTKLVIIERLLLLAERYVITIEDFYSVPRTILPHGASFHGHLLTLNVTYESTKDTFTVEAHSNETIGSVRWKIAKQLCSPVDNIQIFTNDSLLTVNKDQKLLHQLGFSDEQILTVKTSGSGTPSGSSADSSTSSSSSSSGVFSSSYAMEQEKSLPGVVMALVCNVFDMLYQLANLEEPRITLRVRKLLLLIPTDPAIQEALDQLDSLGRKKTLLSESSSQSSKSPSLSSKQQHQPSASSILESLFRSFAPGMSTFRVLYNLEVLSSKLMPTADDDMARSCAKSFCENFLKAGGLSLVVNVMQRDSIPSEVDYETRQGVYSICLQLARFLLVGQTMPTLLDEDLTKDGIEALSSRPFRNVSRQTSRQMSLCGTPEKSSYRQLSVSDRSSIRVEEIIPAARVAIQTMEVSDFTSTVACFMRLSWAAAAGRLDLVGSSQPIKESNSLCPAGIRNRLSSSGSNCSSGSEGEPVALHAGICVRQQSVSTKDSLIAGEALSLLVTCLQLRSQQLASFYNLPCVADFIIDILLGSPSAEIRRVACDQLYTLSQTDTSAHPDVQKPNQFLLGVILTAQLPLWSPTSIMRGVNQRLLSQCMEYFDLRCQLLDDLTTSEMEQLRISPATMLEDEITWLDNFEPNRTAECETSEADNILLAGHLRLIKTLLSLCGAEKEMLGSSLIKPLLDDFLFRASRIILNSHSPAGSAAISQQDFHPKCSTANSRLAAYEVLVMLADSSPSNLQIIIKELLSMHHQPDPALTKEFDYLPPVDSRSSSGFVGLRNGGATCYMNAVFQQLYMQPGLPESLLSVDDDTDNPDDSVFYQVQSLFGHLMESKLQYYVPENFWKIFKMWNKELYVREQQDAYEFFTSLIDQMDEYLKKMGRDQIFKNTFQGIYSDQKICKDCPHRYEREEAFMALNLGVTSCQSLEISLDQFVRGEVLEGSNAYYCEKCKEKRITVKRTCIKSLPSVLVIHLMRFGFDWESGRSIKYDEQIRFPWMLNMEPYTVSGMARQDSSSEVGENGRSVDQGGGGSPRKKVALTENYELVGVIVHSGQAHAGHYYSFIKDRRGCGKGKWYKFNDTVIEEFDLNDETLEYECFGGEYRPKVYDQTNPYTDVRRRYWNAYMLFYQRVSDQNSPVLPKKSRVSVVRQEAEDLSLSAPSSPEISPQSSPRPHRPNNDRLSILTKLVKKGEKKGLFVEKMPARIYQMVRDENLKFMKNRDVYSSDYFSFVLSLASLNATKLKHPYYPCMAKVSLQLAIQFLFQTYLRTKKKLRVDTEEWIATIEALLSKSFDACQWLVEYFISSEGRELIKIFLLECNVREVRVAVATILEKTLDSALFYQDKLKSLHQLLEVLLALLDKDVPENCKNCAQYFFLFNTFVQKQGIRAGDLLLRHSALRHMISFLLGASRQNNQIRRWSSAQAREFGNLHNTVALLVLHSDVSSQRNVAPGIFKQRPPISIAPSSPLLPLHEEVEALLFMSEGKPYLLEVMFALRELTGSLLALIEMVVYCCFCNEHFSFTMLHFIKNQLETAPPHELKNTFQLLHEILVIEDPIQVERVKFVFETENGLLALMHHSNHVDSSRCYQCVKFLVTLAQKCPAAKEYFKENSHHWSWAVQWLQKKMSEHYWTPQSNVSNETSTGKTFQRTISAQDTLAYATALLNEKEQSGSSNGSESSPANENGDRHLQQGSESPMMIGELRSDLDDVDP
Outline: as §1

USP25 = target: T3, USP25 (UniProt Q9UHP3)
T3 sequence (whole entry): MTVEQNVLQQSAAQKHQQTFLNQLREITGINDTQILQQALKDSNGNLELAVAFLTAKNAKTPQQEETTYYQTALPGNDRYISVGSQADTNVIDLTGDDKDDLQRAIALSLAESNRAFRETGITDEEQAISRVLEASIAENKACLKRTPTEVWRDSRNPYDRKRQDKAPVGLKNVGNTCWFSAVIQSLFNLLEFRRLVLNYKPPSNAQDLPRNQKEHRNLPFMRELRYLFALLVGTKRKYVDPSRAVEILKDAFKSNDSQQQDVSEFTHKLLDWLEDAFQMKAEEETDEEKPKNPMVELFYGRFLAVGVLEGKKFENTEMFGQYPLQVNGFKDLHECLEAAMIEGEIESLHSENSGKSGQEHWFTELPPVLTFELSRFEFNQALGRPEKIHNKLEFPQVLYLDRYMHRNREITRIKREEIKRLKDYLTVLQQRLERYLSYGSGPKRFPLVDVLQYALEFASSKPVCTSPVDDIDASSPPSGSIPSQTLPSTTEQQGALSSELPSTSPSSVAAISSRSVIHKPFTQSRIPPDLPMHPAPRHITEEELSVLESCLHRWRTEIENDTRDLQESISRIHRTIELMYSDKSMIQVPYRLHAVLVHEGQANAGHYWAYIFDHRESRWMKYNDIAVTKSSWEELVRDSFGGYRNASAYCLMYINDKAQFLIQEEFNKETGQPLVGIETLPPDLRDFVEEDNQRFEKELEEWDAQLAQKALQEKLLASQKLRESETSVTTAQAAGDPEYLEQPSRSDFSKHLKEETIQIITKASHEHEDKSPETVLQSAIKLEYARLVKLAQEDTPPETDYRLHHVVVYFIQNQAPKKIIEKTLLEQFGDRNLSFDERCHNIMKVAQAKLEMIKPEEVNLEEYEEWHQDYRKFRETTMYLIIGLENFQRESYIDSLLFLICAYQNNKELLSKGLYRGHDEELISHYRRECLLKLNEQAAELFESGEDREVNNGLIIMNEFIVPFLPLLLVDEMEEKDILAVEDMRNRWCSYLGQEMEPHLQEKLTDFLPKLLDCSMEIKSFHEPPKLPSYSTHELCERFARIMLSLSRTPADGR
Outline: as §1

USP28 = target: T4, USP28 (UniProt Q96RU2)
T4 sequence (whole entry): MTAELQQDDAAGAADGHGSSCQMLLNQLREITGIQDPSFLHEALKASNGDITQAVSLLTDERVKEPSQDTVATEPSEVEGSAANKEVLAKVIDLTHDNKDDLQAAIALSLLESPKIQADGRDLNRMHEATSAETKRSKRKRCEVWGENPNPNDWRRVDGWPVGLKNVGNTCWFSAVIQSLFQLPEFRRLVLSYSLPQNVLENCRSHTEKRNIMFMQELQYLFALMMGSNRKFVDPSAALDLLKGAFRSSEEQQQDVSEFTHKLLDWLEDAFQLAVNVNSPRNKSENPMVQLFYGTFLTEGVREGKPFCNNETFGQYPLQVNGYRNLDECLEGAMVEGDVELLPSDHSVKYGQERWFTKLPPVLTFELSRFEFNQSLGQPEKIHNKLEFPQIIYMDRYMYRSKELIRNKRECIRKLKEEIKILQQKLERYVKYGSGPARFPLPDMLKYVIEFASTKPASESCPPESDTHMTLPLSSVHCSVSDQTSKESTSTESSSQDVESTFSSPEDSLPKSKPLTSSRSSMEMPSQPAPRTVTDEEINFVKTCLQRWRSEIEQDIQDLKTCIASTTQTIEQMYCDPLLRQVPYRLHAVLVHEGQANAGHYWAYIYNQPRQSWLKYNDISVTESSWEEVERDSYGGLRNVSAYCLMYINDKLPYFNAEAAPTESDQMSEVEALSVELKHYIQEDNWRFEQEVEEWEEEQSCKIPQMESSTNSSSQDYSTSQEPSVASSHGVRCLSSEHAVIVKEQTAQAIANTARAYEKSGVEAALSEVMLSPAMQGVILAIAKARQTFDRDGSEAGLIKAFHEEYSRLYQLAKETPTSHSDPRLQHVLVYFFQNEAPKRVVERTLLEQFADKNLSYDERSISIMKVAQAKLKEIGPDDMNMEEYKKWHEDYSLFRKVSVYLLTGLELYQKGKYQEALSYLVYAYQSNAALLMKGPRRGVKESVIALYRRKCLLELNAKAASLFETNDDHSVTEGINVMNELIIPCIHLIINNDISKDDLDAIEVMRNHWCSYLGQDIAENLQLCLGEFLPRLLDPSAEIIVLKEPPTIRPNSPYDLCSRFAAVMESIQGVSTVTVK
Outline: as §1

Measured: log2 ratio of Biotin-Ahx-Ub-VS probe labelling

Cl.O=C(CCl)N1CCC(Cc2nccs2)C1 (stereo not given)
inactive: USP19 -0.32 | USP22 0.0323 | USP24 -0.414 | USP25 -0.365 | USP28 -0.389

Reference: the supplement of paper PMC11732987, “Enantioselective OTUD7B fragment discovery through chemoproteomics screening and high-throughput optimisation” (Communications Chemistry, 2025)
